PubChem BioAssay (NCI)
This is part of a sample that, as a whole, favours compounds with a hit. Of some 79,000 tested, about 15% had one in any assay. Activity calls are given as the source filed them. Cut-off read from the data, not from the text of the source: active = growth inhibition above about 70%; inactive = the rest.

Assays:
[1] = NCI Yeast Anticancer Drug Screen. Data for the rad52 strain (AID 147);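 note: 0% = growth of vehicle-treated control cultures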; settings: S. cerevisiae rad52 mutant growth inhibition, active compounds read high
Outline: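 Growth of repair-deficient yeast cells was compared between compound-treated and vehicle-treated cultures to give percent inhibition.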

[2] = NCI Yeast Anticancer Drug Screen. Data for the wt1 strain (AID 149);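 note: 0% = growth of vehicle-treated wt1 cultures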; settings: S. cerevisiae wt1 strain (SPY 50644) growth inhibition, active compounds read high
Outline: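 Using yeast strain wt1, compound-induced growth inhibition was determined against vehicle-treated cultures.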

[3] = NCI Yeast Anticancer Drug Screen. Data for the rad50EPP+ strain (AID 151);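 note: 0% = growth of vehicle-treated control cultures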; settings: S. cerevisiae rad50 mutant strain, active compounds read high
Outline: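 Measured: growth inhibition of rad50EPP+ yeast. Reference: vehicle-treated controls. Screen uses strains with defined genetic alterations in DNA damage repair or cell cycle control.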

[4] = NCI Yeast Anticancer Drug Screen. Data for the mgt1 strain (AID 153); settings: S. cerevisiae mgt1 mutant growth inhibition, active compounds read high
Outline: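 Compounds were applied to mgt1 mutant yeast, and growth was then compared against vehicle-treated control cultures to give percent inhibition.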

[5] = NCI Yeast Anticancer Drug Screen. Data for the rad50 strain (AID 155);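 note: 0% = growth of vehicle-only cultures of the same strain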; settings: S. cerevisiae rad50 strain growth inhibition, active compounds read high
Outline: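 Relative growth inhibition (compound vs vehicle) was measured in yeast with a defined repair-gene alteration.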

[6] = NCI Yeast Anticancer Drug Screen. Data for the mec2-1 strain (AID 157); settings: S. cerevisiae mec2-1 strain, active compounds read high
Outline: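 Compounds were applied to mec2-1 yeast cells. Their growth was then compared with that of vehicle-treated cultures to give growth inhibition.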

[7] = NCI Yeast Anticancer Drug Screen. Data for the rad14 strain (AID 159);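 note: 0% = growth of vehicle-treated control cultures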; settings: S. cerevisiae rad14 strain growth inhibition, active compounds read high
Outline: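 Screen for anticancer potential: a yeast strain altered in DNA damage repair is grown with compound, and reduced growth is quantified against vehicle controls.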

[8] = NCI Yeast Anticancer Drug Screen. Data for the sgs1 mgt1 strain (AID 161);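 note: 0% = growth of cultures given vehicle only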; settings: S. cerevisiae sgs1 mgt1 strain, active compounds read high
Outline: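 This yeast growth screen uses a strain with defined DNA-repair lesions; compound-treated growth is compared with vehicle-treated growth.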

[9] = NCI Yeast Anticancer Drug Screen. Data for the CLN2oe strain (AID 163);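 note: 0% = growth of vehicle-only control cultures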; settings: S. cerevisiae CLN2oe strain, active compounds read high
Outline: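 Cells of an engineered yeast line with disturbed cell-cycle regulation are treated with compound. Inhibition of growth is then calculated relative to the vehicle-treated reference.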

[10] = NCI Yeast Anticancer Drug Screen. Data for the cln2 rad14 strain (AID 165);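 note: 0% = growth equal to vehicle treated cultures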; settings: S. cerevisiae cln2 rad14 strain, active compounds read high
Outline: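 Strain: cln2 rad14 yeast, altered in cell cycle control and DNA damage repair. Read-out: growth inhibition vs vehicle.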

[11] = NCI Yeast Anticancer Drug Screen. Data for the bub3 strain (AID 167); settings: S. cerevisiae bub3 mutant strain, active compounds read high
Outline: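 Screening used yeast with an engineered genetic alteration affecting cell cycle control. Compound-exposed cultures were compared with vehicle cultures, and reduced growth was taken as inhibition.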

[12] = NCI Yeast Anticancer Drug Screen. Data for the mlh1 strain (AID 171);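 note: 0% = growth of vehicle-treated control cultures of the same strain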; settings: S. cerevisiae mlh1 strain growth inhibition, active compounds read high
Outline: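 Test agents were incubated with yeast bearing a defined DNA damage repair or cell cycle control alteration; values are growth inhibition normalised to vehicle-treated cultures.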

[13] = NCI Yeast Anticancer Drug Screen. Data for the sgs1 strain (AID 173);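 note: 0% = growth of vehicle-only control cultures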; settings: S. cerevisiae sgs1 mutant, active compounds read high
Outline: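 Strain with an altered DNA repair or cell cycle pathway exposed to compound. Growth then measured. Value = inhibition versus vehicle control.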

[14] = NCI Yeast Anticancer Drug Screen. Data for the mlh1 rad18 strain (AID 175); settings: S. cerevisiae mlh1 rad18 strain growth inhibition, active compounds read high
Outline: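 A repair-deficient yeast strain is exposed to test compound, and growth is scored relative to vehicle-treated controls.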

[15] = NCI Yeast Anticancer Drug Screen. Data for the rad18 strain (AID 177); settings: S. cerevisiae rad18 mutant growth inhibition, active compounds read high
Outline: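 DNA-repair-defective yeast; compound treatment; growth inhibition scored against vehicle.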

[16] = at 5.0 µM (retest, dose inferred, filed as 0.5)
[17] = at 50.0 µM (retest, dose inferred, filed as 5.0)

Measured: growth inhibition

O=C(NOC(=O)c1ccc([N+](=O)[O-])cc1)c1ccc(Cl)cc1
active: [1]; at 33.0 µM 89% | [1]; at 100.0 µM 97% | [2]; at 33.0 µM 84% | [2]; at 100.0 µM 96% | [3]; at 33.0 µM 85% | [3]; at 100.0 µM 94% | [4]; at 33.0 µM 90% | [4]; at 100.0 µM 97% | [5]; at 33.0 µM 83% | [5]; [17] 89% | [5]; at 50.0 µM 92.4% | [5]; at 100.0 µM 95% | [6]; at 33.0 µM 82% | [6]; [17] 93% | [6]; at 50.0 µM 92.7% | [6]; at 100.0 µM 97% | [7]; at 33.0 µM 88% | [7]; at 100.0 µM 97% | [8]; [17] 94% | [8]; at 50.0 µM 91.3% | [9]; at 33.0 µM 80% | [9]; at 100.0 µM 98% | [10]; [17] 96% | [10]; at 50.0 µM 89% | [11]; [17] 89% | [11]; at 50.0 µM 90% | [11]; at 100.0 µM 95% | [12]; at 33.0 µM 89% | [12]; at 100.0 µM 96% | [13]; at 33.0 µM 88% | [13]; at 100.0 µM 95% | [14]; [17] 96% | [14]; at 50.0 µM 89.7% | [15]; at 33.0 µM 90% | [15]; at 100.0 µM 96%
inactive: [1]; at 1.2 µM -1% | [1]; at 3.7 µM 4% | [1]; at 11.0 µM 31% | [2]; at 1.2 µM -30% | [2]; at 3.7 µM -31% | [2]; at 11.0 µM -9% | [3]; at 1.2 µM -19% | [3]; at 3.7 µM 23% | [3]; at 11.0 µM 68% | [4]; at 1.2 µM -58% | [4]; at 3.7 µM -33% | [4]; at 11.0 µM 1% | [5]; at 1.2 µM -36% | [5]; at 3.7 µM -40% | [5]; [16] 6% | [5]; at 11.0 µM 10% | [6]; at 1.2 µM -84% | [6]; at 3.7 µM -64% | [6]; [16] -4% | [6]; at 11.0 µM -15% | [7]; at 1.2 µM -52% | [7]; at 3.7 µM -27% | [7]; at 11.0 µM -7% | [8]; [16] 10% | [9]; at 1.2 µM -18% | [9]; at 3.7 µM 6% | [9]; at 11.0 µM 15% | [10]; [16] 36% | [11]; at 1.2 µM -19% | [11]; at 3.7 µM -18% | [11]; [16] 0% | [11]; at 11.0 µM -4% | [11]; at 33.0 µM 67% | [12]; at 1.2 µM -35% | [12]; at 3.7 µM -35% | [12]; at 11.0 µM -1% | [13]; at 1.2 µM -39% | [13]; at 3.7 µM -17% | [13]; at 11.0 µM 48% | [14]; [16] 14% | [15]; at 1.2 µM -11% | [15]; at 3.7 µM 2% | [15]; at 11.0 µM 43%
